Our source for the growth values is PubChem BioAssay (NCI).

This is part of a sample that, as a whole, favours compounds with a hit. Of some 83,000 tested, about 20% had one in any assay.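 Percent growth is the endpoint: 0 to 100 indicates growth inhibition (40 means 60% inhibition), 0 means no net growth, and negative values indicate cell death.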 Unmarked numbers belong to inactive results. Activity calls are given as the source filed them. How the source made its calls: active means growth percent below 10; inactive means the rest.

Among the test systems are NCI-H23 lung; NCI-H226 lung; NCI-H322M lung; HOP-62 NSCLC; NCI-H460 lung; HOP-92 NSCLC; NCI-H522 lung; A549/ATCC NSCLC; 786-0 renal; COLO 205 colon; DU-145 prostate; K-562 leukemia; MALME-3M melanoma; MDA-MB-231 breast; RXF 393 renal; SF-268 CNS; SF-295 CNS; SF-539 CNS; UACC-257 melanoma; M14 melanoma.
Common to all, as to test: NCI-60 one-dose screen, 48 h (100 = growth as untreated, 0 = no growth, -100 = all killed)
What all share (conditions): 10 µM unless noted

Consider `CCOC(=O)C1=C(c2ccccc2)N=C2SC=C(c3cccc([N+](=O)[O-])c3)N2C1c1ccc(O)cc1` (stereo not given), for which the growth in the test with NCI-H23 lung was 96.5%; with NCI-H226 lung, 96.8%; in the test on NCI-H322M lung, 96.3%; in the test with HOP-62 NSCLC it was 98.6%; with NCI-H460 lung it was 101%; in the test on HOP-92 NSCLC, 90.1%. Further, the growth is 93.8% in the test on NCI-H522 lung; 100% in the test on A549/ATCC NSCLC; 96.5% in the test with 786-0 renal; 116% in the test on COLO 205 colon; 102% in the test with DU-145 prostate; 112% in the test on K-562 leukemia. Also, the growth in the test with MALME-3M melanoma was 96.7%; in the test with MDA-MB-231 breast it was 93.2%; in the test on RXF 393 renal it was 89.1%; in the test with SF-268 CNS, 94.3%; in the test with SF-295 CNS it was 101%; in the test on SF-539 CNS it was 98.8%. Also, the growth is 96.1% in the test with UACC-257 melanoma and 101% in the test with M14 melanoma.

For `Cc1cc(N2CCOCC2)nc(N(CCCNc2ccnc3cc(Cl)ccc23)Cc2ccc3c(c2)OCO3)n1`, the growth was 13.5% in the test on NCI-H23 lung; 13.8% in the test with NCI-H226 lung; 21.4% in the test with NCI-H322M lung; -17.6% (active) in the test on HOP-62 NSCLC; -11.5% (active) in the test with NCI-H460 lung; -25.8% (active) in the test on HOP-92 NSCLC. Also, the growth in the test with NCI-H522 lung was -66.4% (active); with A549/ATCC NSCLC it was 2.51% (active); with 786-0 renal, -79% (active); in the test on COLO 205 colon, -58.5% (active); in the test on DU-145 prostate it was 20.3%; with K-562 leukemia, -43.7% (active). For the same compound, the growth is -20.5% (active) with MALME-3M melanoma; -37.1% (active) in the test with MDA-MB-231 breast; -75.6% (active) in the test with RXF 393 renal; 15% in the test with SF-268 CNS; -69% (active) in the test on SF-295 CNS; -75.4% (active) in the test with SF-539 CNS. Besides, the growth is -31.5% (active) in the test on UACC-257 melanoma and -61.1% (active) in the test on M14 melanoma.

As to `CN1CCN(Cc2ccc(NC(=O)c3cncc(C#Cc4c(N)ncc5cc(F)ccc45)c3)cc2C(F)(F)F)CC1`, the growth is -39.5% (active) in the test on NCI-H23 lung; 22.2% in the test on NCI-H226 lung; 40.5% in the test with NCI-H322M lung; 45.1% in the test on HOP-62 NSCLC; -19.8% (active) in the test with NCI-H460 lung; -14.2% (active) in the test with HOP-92 NSCLC. The growth was 34.4% in the test on NCI-H522 lung; 45% in the test on A549/ATCC NSCLC; -94% (active) in the test with 786-0 renal; -20.5% (active) with COLO 205 colon; -88% (active) with DU-145 prostate; -50% (active) in the test with K-562 leukemia. The growth in the test on MALME-3M melanoma was -75.3% (active); in the test on MDA-MB-231 breast, -90.4% (active); in the test with RXF 393 renal it was -59.9% (active); in the test with SF-268 CNS, 38.6%; with SF-295 CNS, 59.5%; with SF-539 CNS, 9.53% (active). Besides, the growth was 41.5% in the test on UACC-257 melanoma and -75.8% (active) in the test on M14 melanoma.

Take `CN1CCN(Cc2ccc(NC(=O)c3cncc(C#Cc4c(N)ncc5c(F)cccc45)c3)cc2C(F)(F)F)CC1`: the growth with NCI-H23 lung was -66.3% (active); in the test on NCI-H226 lung, 14%; in the test on NCI-H322M lung it was -23.7% (active); in the test with HOP-62 NSCLC, -80.2% (active); in the test with NCI-H460 lung, -48% (active); with HOP-92 NSCLC, -58.8% (active). In addition, the growth in the test with NCI-H522 lung was -76% (active); in the test with A549/ATCC NSCLC, -90.6% (active); with 786-0 renal, -79% (active); with COLO 205 colon, -83.6% (active); in the test with DU-145 prostate, -90.3% (active); in the test on K-562 leukemia, -66.9% (active). For the same compound, the growth in the test with MALME-3M melanoma is -74.3% (active); in the test with MDA-MB-231 breast, -89.6% (active); in the test on RXF 393 renal, -91.5% (active); in the test with SF-268 CNS, -63.6% (active); with SF-295 CNS, -70.6% (active); in the test on SF-539 CNS, -95.4% (active). The growth in the test on UACC-257 melanoma is -73% (active); with M14 melanoma it was -66% (active).

Consider `O=C(Nc1ccc(Cl)cc1)C1=NCCCCN1`, for which the growth in the test with NCI-H23 lung is 92%; in the test with NCI-H226 lung, 84.7%; with NCI-H322M lung, 83.5%; with HOP-62 NSCLC, 70.7%; with NCI-H460 lung, 86.3%; in the test with HOP-92 NSCLC, 89.9%. The growth was 82.6% in the test with NCI-H522 lung; 92.6% with A549/ATCC NSCLC; 99.9% with 786-0 renal; 99.6% with COLO 205 colon; 84.1% in the test with DU-145 prostate; 42.3% in the test with K-562 leukemia. Moreover, the growth in the test on MALME-3M melanoma was 96.7%; with MDA-MB-231 breast, 97.9%; with RXF 393 renal, 106%; in the test on SF-268 CNS, 77.7%; with SF-295 CNS, 93.4%; with SF-539 CNS it was 95.8%. Also, the growth was 99.7% with UACC-257 melanoma and 75.7% with M14 melanoma.

For `CCCCCN(CCCCC)CC(O)c1c(Cl)ccc2ccccc12` (stereo not given), the growth is 54.1% in the test with NCI-H23 lung; 70.4% with NCI-H226 lung; 71.2% in the test on NCI-H322M lung; 80.5% in the test with HOP-62 NSCLC; 66.5% in the test with NCI-H460 lung; 68.1% in the test on HOP-92 NSCLC. Further, the growth in the test on NCI-H522 lung is 79%; with A549/ATCC NSCLC, 67.6%; with 786-0 renal, 71.7%; in the test with COLO 205 colon, 72.9%; in the test on DU-145 prostate it was 69.4%; in the test with K-562 leukemia, 61.7%. Also, the growth is 94.7% in the test on MALME-3M melanoma; 39.7% in the test with MDA-MB-231 breast; 63.1% in the test on RXF 393 renal; 84.7% with SF-268 CNS; 71.7% in the test with SF-295 CNS; 64.2% with SF-539 CNS. The growth in the test with UACC-257 melanoma is 83.1%; in the test on M14 melanoma, 72.2%.

Turning to `COc1cc2c(cc1OC)CC[N+](CCC[N+](C)(C)C)=C2`, the growth in the test on NCI-H23 lung was 106%; in the test on NCI-H226 lung, 104%; in the test with NCI-H322M lung it was 88.6%; with HOP-62 NSCLC, 84%; in the test with NCI-H460 lung, 109%; in the test on HOP-92 NSCLC, 96.1%. The growth in the test on NCI-H522 lung is 80.3%; in the test on A549/ATCC NSCLC, 97.4%; with 786-0 renal it was 96.2%; with COLO 205 colon, 108%; with DU-145 prostate, 108%; in the test on K-562 leukemia, 111%. In addition, the growth was 89% in the test with MALME-3M melanoma; 115% with MDA-MB-231 breast; 113% in the test on RXF 393 renal; 91.7% in the test on SF-268 CNS; 97% with SF-295 CNS; 98% with SF-539 CNS. The growth is 100% in the test with UACC-257 melanoma and 91.7% in the test on M14 melanoma.
